Experimental data taken from PubChem BioAssay (NCI).
This is part of a sample that, as a whole, favours compounds with a hit. Of some 79,000 tested, about 15% had one in any assay. No stated cut-off is given here; in the data, active means growth inhibition above about 70%; inactive means the rest.

Tests used:
[1] = NCI Yeast Anticancer Drug Screen. Data for the rad50 strain (AID 155);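 further: 0% = growth of vehicle-only cultures of the same strain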; settings: S. cerevisiae rad50 strain growth inhibition; at 50.0 µM; stronger effect = higher value
Method in brief: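 Cells are treated with compound, grown, and their growth is then scored against vehicle-only cultures of the same repair-deficient yeast strain.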

[2] = NCI Yeast Anticancer Drug Screen. Data for the mec2-1 strain (AID 157); settings: S. cerevisiae mec2-1 strain, at 50.0 µM, stronger effect = higher value
Method in brief: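 Using mec2-1 yeast: add compound, measure growth, express inhibition versus vehicle-treated cultures.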

[3] = NCI Yeast Anticancer Drug Screen. Data for the sgs1 mgt1 strain (AID 161);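 further: 0% = growth of cultures given vehicle only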; settings: S. cerevisiae sgs1 mgt1 strain, at 50.0 µM, stronger effect = higher value
Method in brief: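 Yeast cells carrying a defined DNA-repair defect were exposed to test compounds. Growth inhibition was measured relative to vehicle-treated controls.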

[4] = NCI Yeast Anticancer Drug Screen. Data for the cln2 rad14 strain (AID 165);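 further: 0% = growth equal to vehicle treated cultures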; settings: S. cerevisiae cln2 rad14 strain, at 50.0 µM, stronger effect = higher value
Method in brief: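 Yeast strain cln2 rad14, bearing defects in cell cycle control and DNA repair, serves as the test system; values reflect growth inhibition compared with vehicle.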

[5] = NCI Yeast Anticancer Drug Screen. Data for the bub3 strain (AID 167); settings: S. cerevisiae bub3 mutant strain, at 50.0 µM, stronger effect = higher value
Method in brief: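 Part of a panel of yeast mutants defective in DNA damage repair or cell cycle regulation. Each strain is grown with compound, and inhibition is calculated relative to solvent-treated cultures.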

[6] = NCI Yeast Anticancer Drug Screen. Data for the mlh1 rad18 strain (AID 175); settings: S. cerevisiae mlh1 rad18 strain growth inhibition; at 50.0 µM; stronger effect = higher value
Method in brief: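 Steps: expose repair-defective yeast to compound; measure growth; express inhibition against vehicle-treated controls.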

Measured: growth inhibition

CCOC(=O)C1SC(=Nc2ccc(C)c(C)c2)N=C1C (stereo not given)
inactive: [1] -20.2% | [2] -7.4% | [3] -22.4% | [4] 19.7% | [5] 4.85% | [6] 7.15%

Cc1ccc(S(=O)(=O)Nc2nnc(CC(C)C)s2)cc1
inactive: [1] 36.2% | [2] -6.45% | [3] 35.2% | [4] 28.1% | [5] 40.9% | [6] 35.9%

CC(=O)Oc1ccccc1/C=C1/C=C(c2ccccc2)OC1=O
inactive: [1] 6.4% | [2] -7.55% | [3] -0.55% | [4] -39.1% | [5] -16.8% | [6] 0.2%

C=C1[C@@H]([C@@]2(C)C=CC(=O)C(C)(C)[C@@H]2CC(=O)OC)CC[C@@]2(C)C(c3ccoc3)OC(=O)[C@H]3O[C@]132 (stereo not given in full)
inactive: [1] -3.35% | [2] -1.5% | [3] 16.9% | [4] 15.5% | [5] 16.4% | [6] -34.5%

c1cc2c3c(c1)CCC3CCC2 (stereo not given)
inactive: [1] -50.1% | [2] -48% | [3] -50.9% | [4] 12.8% | [5] -35% | [6] -4.85%

CC(C)C(=O)Nc1nc2c(ncn2C2OC(CO)C(O)C2O)c(=O)[nH]1 (stereo not given)
inactive: [1] 5.9% | [2] -23.6% | [3] -22.3% | [4] 8.15% | [5] -5.75% | [6] -4.15%

O=C1NCCCCCC1S(=O)c1ccccc1 (stereo not given)
inactive: [1] -7.8% | [2] -10.2% | [3] -8.5% | [4] 28.6% | [5] -11.8% | [6] -11.8%

CCCc1c(C(=O)OCC)[nH]c(-c2ccc(-c3[nH]c(C(=O)OCC)c(CCC)c3C(=O)OCC)s2)c1C(=O)OCC
inactive: [1] -11.8% | [2] -11.3% | [3] -21.6% | [4] 3% | [5] -12.6% | [6] -16.1%

CC(=O)Nc1c(I)c(C(=O)NC2C(O)OC(CO)C(O)C2O)c(I)c(N(C)C(C)=O)c1I (stereo not given)
inactive: [1] -27.2% | [2] 4.55% | [3] -14.2% | [4] -21.6% | [5] -21.5% | [6] -38%

CC1=CC(C)(C)N=C2SC(c3ccc(Cl)cc3)=NN12
inactive: [1] 15.8% | [2] 7.25% | [3] 13.2% | [4] -5.8% | [5] 13.2% | [6] 10.6%

NC(CC(=O)O)c1ccc(Cl)cc1 (stereo not given)
inactive: [1] -22.5% | [2] -23.3% | [3] -14.4% | [4] -8.3% | [5] 0.3% | [6] 7%

C/C(=N/NC(=O)C1CCCO1)c1ccc(C)cc1 (stereo not given)
inactive: [1] 0.95% | [2] -6.5% | [3] -4.75% | [4] -92% | [5] -6.5% | [6] -28.9%

O.O.O=c1[nH]cc(CO)c(=O)[nH]1.[NH2-].[NH2-].[Pt+2]
inactive: [1] 14.1% | [2] -1.15% | [3] 14.5% | [4] 16.6% | [5] 0.45% | [6] 4.25%

CCOC(=O)NN(C/C(Cl)=C/Cl)C/C(Cl)=C/Cl
inactive: [1] -2% | [2] -0.95% | [3] 0.4% | [4] -46.8% | [5] 7.35% | [6] -5.55%

N[C@H](CCC(=O)NCP(=O)(O)O)C(=O)O
inactive: [1] -43.7% | [2] -42.6% | [3] -44.7% | [4] -7.1% | [5] -10.8% | [6] -41.1%

C=CC1CC(NC(=O)OC)C(=O)O1 (stereo not given)
inactive: [1] 1.05% | [2] 5.2% | [3] 8.45% | [4] -38.1% | [5] 14.3% | [6] -3.25%

N#C/C(=C\N1CC(=O)NC1=S)C(N)=O
inactive: [1] -79.8% | [2] -12.6% | [3] -30.9% | [4] -22.1% | [5] -23.2% | [6] -69.5%

COc1ccc(/C=C2/CCOC2=O)cc1
inactive: [1] 44.1% | [2] 18.7% | [3] 11.4% | [4] -9.3% | [5] -2.6% | [6] 28.8%

O=C(O)CCSC1=CC(=O)C(SCCC(=O)O)=CC1=O
inactive: [1] 5.35% | [2] -13.2% | [3] -1.4% | [4] -75.7% | [5] 4.9% | [6] -15.2%

O=C1C(Br)=C(Oc2ccccc2)C(=O)C(Br)=C1Oc1ccccc1
inactive: [1] 7.85% | [2] 11.4% | [3] 13.6% | [4] 1.05% | [5] 10.8% | [6] -8.45%
